Source: PubChem BioAssay (National Center for Advancing Translational Sciences (NCATS))
Compounds with a hit are over-represented: about 7.8% of the library has one in this group of screens.
Vaccinia mCherry: inhibitors of vaccinia virus infection (mCherry reporter signal). Vaccinia virus mCherry reporter infection, fluorescence. Potency, µM (doses to about 36.5 µM), without a hit: at the top dose activity change, negative = inhibition, actives largely listed as inhibitors. 0.63% of 310,000 active. AID 720579; calls by dose curve; tested in A549 cells; also: potency is read from the fitted curve at half-maximal effect; nearly all actives have a fitted effect of over 35% in size
MARV entry inh: blocks Marburg virus binding to or entry into cells. Marburg virus pseudotyped entry inhibition, cell reporter. Potency, µM (titrated, usually from 37.8 µM), for the others: at the highest dose activity change, negative = inhibition, actives largely listed as inhibitors. 1.8% of 300,000 active. AID 540276; calls by dose curve; tested in HEK293 cells; also: potency is read from the fitted curve at half-maximal effect
HCV inh: inhibitors of hepatitis C virus infection | 3.4% of 340,000 active | Potency, µM (highest dose often 41.8 µM), for inactives: top-dose activity change, negative = inhibition, usual class: inhibitors | Huh7.5.1 HCVcc-Cre infection, luciferase reporter, 44 h; active = well fitted inhibition curve with a large enough effect; inconclusive = small, poorly fitted or top-dose-only effect, or another doubt; inactive = no such curve, though single readings can be large or run the other way; also: potency is read from the fitted curve at half-maximal effect
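After 44 h co-culture of compound, cells and HCVcc-Cre (~0.5 moi), substrate is added for 15 min at room temperature and luciferase measured over 15 sec. Cells were seeded at 1,000/well and pre-cultured 4 h.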
VACV Venus inh: inhibitors of vaccinia virus (Venus reporter); Potency, µM (top dose mostly 36.5 µM), without a hit: at the highest dose activity change, negative = inhibition, actives largely listed as inhibitors; AID 720580; 0.46% of 330,000 active; Vaccinia virus Venus reporter expression, fluorescence; calls by dose curve; tested in A549 cells; also: potency is read from the fitted curve at half-maximal effect; nearly all actives have a fitted effect of over 30% in size
LASV entry inh: Lassa virus entry inhibition | Potency, µM (series often up to 37.9 µM), for inactives: at the highest dose activity change, negative = inhibition, most hits filed as inhibitors | 1.2% of 300,000 active | Lassa virus pseudotype entry inhibition, cell reporter; calls by dose curve; tested in HEK293 cells; also: potency is read from the fitted curve at half-maximal effect; nearly all actives have a fitted effect of over 50% in size
HCMV antiviral: inhibitors of human cytomegalovirus; HFF cells, HCMV-luciferase reporter, 72 h; stronger effect = lower value; activity change, negative = inhibition, % at 57.5 µM; 4.5% of 410,000 active; AID 1259415; in the data active = activity change below about -60%; inconclusive = no clear call, values can overlap the other calls; inactive = above about -39%
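After 16 h attachment at 37C, HFF cells received test compound and HCMV-luciferase (1 PFU/cell); reporter luminescence read 72 h later, data normalized against buffer-only and known inhibitor Salinomycin.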
The depositor's hits bear a star; i = inactive; ? = inconclusive; . = no result given; [ ] = remark or other dose. % is scaled to controls: 0 for no effect and ±100 for the full control effect.

SMILES	Vaccinia mCherry	MARV entry inh	HCV inh	VACV Venus inh	LASV entry inh	HCMV antiviral
COc1ccc(-n2c(C)c(C)c3c(N)ncnc32)cc1	-25%	-1%[46.1 µM]	5%	-12%	6%[46.1 µM]	-77*
C=CC(=O)Nc1cccc(N(C)c2ccnc(Nc3ccc(N4CCN(C)CC4)cc3)n2)c1	?	.	?	4.5µM*	.	.
O=[N+]([O-])c1cccc(C=NNc2ccc3ccccc3n2)c1O	?	2.2µM*	?	?	2.5µM*	-97*
C=CCn1c(O)c(N=NC(=S)Nc2cccc(OC)c2)c2ccccc21	-20%	?	?	-14%	?	-76*
CC(=O)C(C(C)=O)c1c(Cl)c(O)c(O)c2c(C(=O)c3ccccc3)coc12	i[1.46 µM]	?	10µM*	?	7.1µM*	-107*
COc1ccc(CCNC(=O)CSc2n[nH]c(-c3ccccc3Cl)n2)cc1OC	-13%	.	.	-17%	-3%[46.1 µM]	4
S=C(NCCc1ccccn1)Nc1ccc(Cl)cc1	-23%	?	-17%	-8%	9%	-78*
COc1ccc(NC(=O)C2CCCN(C(=O)c3cnn(-c4ccccc4)c3-n3cccc3)C2)cc1 (stereo not given)	-29%	?	.	-23%	?	?
COC(=O)C1=C(c2ccc(OCc3ccccc3)cc2)C[C@@H]2CC[C@H]1N2C(=O)NCc1cccc(C(F)(F)F)c1	-19%	.	13µM*	?	.	-32
CC(C)c1nc(N2CCN(C(=O)c3ccccc3)CC2)c(C#N)c2c1COC(C)(C)C2	-3%	12µM*	?	-2%	?	-5
CCCCCCC#C[C@@H]1C=C[C@H](OC(=O)OCC)[C@@H](COC(=O)OCC)O1	.	-12%[14.2 µM]	.	.	.	.
COc1ccccc1CC(=O)Nc1ccc(S(=O)(=O)N(C)C2CCN(C)CC2)cc1	.	.	-25%	.	.	-11
CCC(=O)Nc1ccc2nc(SCCOc3ccccc3)sc2c1	i	?	.	-12%	-15%[46.1 µM]	-63*
FC(F)(F)c1ccc(-c2nc(-c3ccccc3)oc2NCc2ccccc2)cc1	.	-7%[14.2 µM]	.	.	-11%[14.3 µM]	.
COCCCNC(=O)C1CCN(c2nnc(-n3cccc3CNc3ccc(C)cc3)s2)CC1	-17%	0%[46.1 µM]	.	-9%	.	?
COc1ccc(C2CC(=O)C3=C(C2)NC(C)=C(C#N)C3c2ccc(N(C)C)cc2)cc1 (stereo not given)	.	?	13%	1%	13µM*	3
CCOc1ccccc1CNC(=O)CCc1cn(C)c2ccccc12	-6%	6.3µM*	?	-4%	-11%[46.1 µM]	5
CCOc1ccc(CSCCNC(=S)Nc2ccc(OC)cc2)cc1	.	.	10µM*	.	.	-81*
Cc1ccc(Cl)cc1N1CCN(C(=O)c2ccc3nc(N4CCC(C)CC4)sc3c2)CC1	-16%	11%[46.1 µM]	.	-23%	17%[46.1 µM]	?
C=CCNC(=O)[C@H]1C=C(OC)C(=O)C[C@H](c2ccccc2)[C@H]1C	.	9%[14.2 µM]	.	.	.	.
CC1(C)Cc2c(C#N)c(N3CCCC3)nc(-c3ccco3)c2CO1	.	-1%	.	.	.	-15
O=C(O)c1ccc(-n2c(/C=C\c3ccc(O)cc3)nc3ccccc3c2=O)cc1	-5%	.	.	-6%	-14%[46.1 µM]	-14
COc1cccc(NC(=O)Nc2cccnc2)c1	.	.	19%	.	.	-26
COc1ccc(CNC(=O)C2CCCN(C(=O)N3CCOc4ccccc43)C2)cc1 (stereo not given)	-8%	.	.	-13%	-17%[46.1 µM]	-18
Cc1cccc(NC(=O)c2cc([N+](=O)[O-])ccc2Cl)c1O	-6%	-28%[46.1 µM]	-23%	-8%	1%	52
SMILES	Vaccinia mCherry	MARV entry inh	HCV inh	VACV Venus inh	LASV entry inh	HCMV antiviral
CCOCCCn1c(SCC(=O)NC(C)C)nc2ccccc2c1=O	.	0%	14%	.	12%	-107*
O=C(O)c1ccccc1Nc1ccccc1C(=O)O	.	8%	1%	.	2%	23
CC1=C(C)C(=O)C(CCCCC#CCCCC#CCO)=C(C)C1=O	i	?	1%[8.37 µM]	-14%	21µM*	.
Cn1c(=O)c2c3c(sc2n2c(SCC(N)=O)nnc12)C[C@H](C(C)(C)C)CC3	.	-1%	.	.	.	.
O=C(C1CCCN(S(=O)(=O)c2cccc3nsnc23)C1)N1CCN(c2cccc(Cl)c2)CC1 (stereo not given)	?	?	.	-27%	?	-86*
CCC1(O)C(=O)OCc2c1cc1n(c2=O)Cc2cc3c(N)cccc3nc2-1 (stereo not given)	-27%	?	?	?	?	-98*
Cc1ncc(C(O)c2ccccc2)n1Cc1ccccc1 (stereo not given)	i	.	.	-16%	.	1
CC(C)Oc1ccc(S(=O)(=O)N2CCOCC2)cc1NC(=O)C1COc2ccccc2O1 (stereo not given)	.	.	?	.	.	-16
Cc1c(NC(=O)c2cnn3c(C(F)(F)F)cc(-c4ccco4)nc23)c(=O)n(-c2ccccc2)n1C	.	-14%	11%	-20%	-11%	-62*
CC(=O)c1cccc(S(=O)(=O)NCCc2csc3nc(-c4ccc(F)cc4)nn23)c1	-6%	.	.	-15%	-17%[46.1 µM]	-21
CCOC(=O)c1ccc(N2C(=O)c3n[nH]c(-c4ccco4)c3C2c2ccc(O)c(OC)c2)cc1 (stereo not given)	-5%	?	.	-14%	-24%[46.1 µM]	-23
COC(=O)C1=C(c2cccc(OCc3ccccc3)c2)C[C@@H]2CC[C@H]1N2C(=O)NCc1ccc(F)cc1	-20%	.	?	?	.	-35
CCCn1c(=O)c(C(=O)NCc2ccccc2Cl)c(O)c2ccccc21	i	1%	13µM*	-11%	?	-37
O=c1c2ccccc2nc(/C=C/c2cc(Br)ccc2O)n1CCCO	11µM*	?	?	?	10µM*	-96*
COC(=O)C1=C(c2cccc(OCc3ccccc3)c2)C[C@@H]2CC[C@H]1N2C(=O)NC1CCN(Cc2ccccc2)CC1	-15%	.	10µM*	?	.	7
COc1ccc(CCNC(=O)CCN2C(=O)c3cccc4cccc(c34)C2=O)cc1OC	.	.	9%	.	.	-13
CC(C)Cc1nn2c(=O)cc(COC(=O)c3ccccc3NC(=O)c3ccccc3)nc2s1	-14%	.	.	-8%	26%[46.1 µM]	-11
COc1nnc(-c2ccc(N3CCCCC3)c(NC(=O)C3CCCCC3)c2)c2ccccc12	-4%	2%	-9%	-4%	17%	-101*
Cc1noc(COc2ccccc2OC[C@H](O)CNC(C)(C)C)n1	.	-8%	.	.	.	.
Cc1nc2ccc(NC(=O)c3ccccc3)cc2c(=O)n1Cc1ccc(F)cc1	-17%	.	.	?	.	-73*
Nc1ccc(-c2nc3cc(N)ccc3s2)cc1	-1%	?	?	-8%	?	58
COc1ccc(C2(c3ccc(OC)cc3)NC(=O)N(CC(=O)Nc3ccc(C(=O)N(C)C)cc3)C2=O)cc1	-13%	18%	-13%	-9%	-14%	-66*
